Source: PubChem (National Center for Advancing Translational Sciences (NCATS))
HttQ103 aggreg: inhibitors of mutant huntingtin aggregate formation in PC12 cells. Potency, µM (series often up to 46.1 µM), inactives show top-dose activity change, negative = inhibition, actives largely listed as inhibitors. 1.1% of 220,000 active. PC12 HttQ103-GFP aggregates, Acumen cytometry, 40 h; active means well fitted curve in the direction sought with a large enough effect; inconclusive means small, poorly fitted or top-dose-only effect, or another doubt; inactive means no such curve, though single readings can be large; an effect the other way counts as inactive or inconclusive; further: potency means the concentration at half of the fitted maximal effect; on the % scale 0 is the no-effect control and ±100 the full control effect; nearly all actives have a fitted effect of over 60% in size
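PC12 cells stably carrying ecdysone-inducible HTT exon 1 Q103–GFP were induced with tebufenozide (100 nM final) and treated with library compounds in titration. GFP aggregates in lysates were counted by laser scanning cytometry.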
HTT ATP protect: Huntington cell model cytoprotection by ATP luminescence | PC12 HTT-Q103 induced, cytoprotection, ATP luminescence, 40 h | Potency, µM (titrated, usually from 56.4 µM), for the others: cytoprotection (ATP increase), actives largely listed as activators | 0.14% of 230,000 active; active means well fitted curve in the direction sought with a large enough effect; inconclusive means small, poorly fitted or top-dose-only effect, or another doubt; inactive means no such curve, though single readings can be large; an effect the other way counts as inactive or inconclusive; further: potency means the concentration at half of the fitted maximal effect; % of control where 0% means no effect; nearly all actives have a fitted effect of over 45% in size
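Compounds added alongside 100 nM tebufenozide, which induces toxic Q103 huntingtin exon 1-GFP in stable PC12 cells; surviving cells quantified by luminescent ATP measurement. Medium: phenol red-free DMEM, 5% equine and 5% calf serum.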
CBFb RUNX1 block: inhibitors of human CBF-beta and RUNX1 interaction. Q01196+Q13951. AlphaScreen CBFb-His/RUNX1-biotin binding, biochemical. Potency, µM (top dose mostly 59.8 µM), for inactives: at the top dose activity, negative = inhibition, most hits filed as inhibitors. 230,000 tested, under 10 active. AID 1477; active means well fitted curve in the direction sought with a large enough effect; inconclusive means small, poorly fitted or top-dose-only effect, or another doubt; inactive means no such curve, though single readings can be large; an effect the other way counts as inactive or inconclusive; further: % of control where 0% means no effect
Target sequence (Q01196 whole entry, looked up): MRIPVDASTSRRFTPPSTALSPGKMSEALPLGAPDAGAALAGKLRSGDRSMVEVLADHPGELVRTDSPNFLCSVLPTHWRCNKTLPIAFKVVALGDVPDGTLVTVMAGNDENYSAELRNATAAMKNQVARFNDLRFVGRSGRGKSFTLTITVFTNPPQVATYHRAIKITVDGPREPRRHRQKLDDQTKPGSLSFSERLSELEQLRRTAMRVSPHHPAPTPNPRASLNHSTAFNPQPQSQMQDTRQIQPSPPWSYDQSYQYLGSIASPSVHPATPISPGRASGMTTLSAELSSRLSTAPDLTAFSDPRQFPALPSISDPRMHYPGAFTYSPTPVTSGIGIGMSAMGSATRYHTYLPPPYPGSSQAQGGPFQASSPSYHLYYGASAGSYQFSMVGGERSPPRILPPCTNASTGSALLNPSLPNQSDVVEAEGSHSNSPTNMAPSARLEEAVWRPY
Target sequence (Q13951 whole entry, looked up): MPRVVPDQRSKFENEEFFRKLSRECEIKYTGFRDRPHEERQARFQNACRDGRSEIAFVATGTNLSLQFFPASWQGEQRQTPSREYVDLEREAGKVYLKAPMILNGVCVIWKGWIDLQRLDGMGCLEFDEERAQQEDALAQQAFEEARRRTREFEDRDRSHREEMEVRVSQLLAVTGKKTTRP
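Proteins preincubated together for 20 min at RT before compound addition; 15 min later, nickel and streptavidin beads were added and left 90 min prior to AlphaScreen measurement.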
ALDH1A1 inh: blocks purified human ALDH1A1 activity. P00352. Purified ALDH1A1, NADH fluorescence, propionaldehyde substrate. Potency, µM (top dose mostly 75.3 µM), for the others: top-dose activity, negative = inhibition, hits mostly inhibitors. 7.3% of 220,000 active. AID 1030;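 further: potency means the concentration at half of the fitted maximal effect; plate controls were no enzyme wells and a reference inhibitor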
KDM4E inh: blocks human JMJD2E demethylase activity. JMJD2E catalytic domain, FDH-coupled NADH fluorescence (FDH is formaldehyde dehydrogenase). AID 2147. Potency, µM (titrated, usually from 57.1 µM), for inactives: at the top dose activity change, negative = inhibition, hits mostly inhibitors. 1.6% of 230,000 active. B2RXH2;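 further: potency means the concentration at half of the fitted maximal effect; 0% = wells with enzyme and -100% = buffer wells without enzyme; nearly all actives have a fitted effect of over 50% in size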
HPGD block: blocks human HPGD enzyme activity | P15428 | Potency, µM, for inactives: top-dose activity change, negative = inhibition, actives largely listed as inhibitors | 4.3% of 150,000 active | purified HPGD, NADH fluorescence kinetic, PGE2 substrate | AID 894; further: potency means the concentration at half of the fitted maximal effect; on the % scale 0 is the no-effect control and ±100 the full control effect
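NADH formation kinetics: reaction with 30 uM PGE2 and 1 mM NAD+ (final), 20 nM enzyme, Tris-HCl pH 8 with Tween 20, after 15 min compound preincubation at room temperature. Fluorescence change, last versus first of five reads.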
Starred values were filed as active, the others as inactive; ? = inconclusive; / = no result given; ! = not active in a repeat; [ ] = dose if it differs, or a comment. Compounds with a hit are over-represented: about 9.8% of the library has one in this group of screens. Unless noted, the call rests on the fitted dose curve; in most records, active means well fitted inhibition curve with a large enough effect (not every such curve was filed as active); inconclusive means small, poorly fitted or top-dose-only effect, or another doubt; inactive means no such curve, though single readings can be large or run the other way.

SMILES	HttQ103 aggreg	HTT ATP protect	CBFb RUNX1 block	ALDH1A1 inh	KDM4E inh	HPGD block
CN1C(=O)C(=Cc2ccccc2OCCOc2ccc([N+](=O)[O-])cc2)C(=O)N(C)C1=O	-12.7%	-70.5%	1.7%	3.55µM*	-1.8%	/
Nc1ccc(C2(c3ccc(N)cc3)CCCCC2)cc1	15.2%	-6.8%	-25.0%	14.1µM*	-5.2%	/
COc1cc(-c2ccc(=O)[nH]n2)ccc1OC(F)F	6.2%	?	14.2%	-7.9%	-2.5%	20µM*!
C=CCN1CC[C@]23c4c5ccc(O)c4O[C@@H]2C(=O)CC[C@@]3(O)[C@H]1C5	/	-3.9%[1.9 µM]	/	/	/	/
Oc1cc(Cl)ccc1Cl	/	-0.4%	4.2%[21.7 µM]	?	/	-29.0%
C(=C/c1ccccc1)/CN1CCN(CCOC(c2ccccc2)c2ccccc2)CC1	/	-11.3%	-17.6%[21.7 µM]	-11.2%	-2.5%	-9.5%
C[C@@H]1CO1	/	/	20.1%	/	/	/
O=C(CNC(=O)c1ccccc1Cl)Nc1ccc(Br)cc1C(=O)c1ccccc1	-9.9%	17.4%[10 µM]	3.4%	-5.0%	-7.5%	28.2µM*
CCn1c(C)[n+](CC)c2ccc(S(=O)(=O)NC)cc21	8.2%[9.22 µM]	5.3%[10 µM]	12.5%	3.3%	7.94µM*	/
O=C(CCn1c(=O)oc2ccccc21)N1CCN(C(c2ccccc2)c2ccccc2)CC1	?	-49.1%	-5.1%	17.8µM*	7.8%	-18.7%
CCN(CC)C(=O)c1c(C)[nH]c(=S)c(C#N)c1-c1ccco1	-0.5%	-20.0%	-18.8%	7.08µM*	?	/
c1ccc2c(c1)OC[C@@H](C1=NCCN1)O2	/	5.01µM*!	3.1%[21.7 µM]	-8.0%	4.1%	1.4%
CC1=C(/C=C/c2ccccc2)CCN(C)C1	1.8%	-8.5%	-5.4%	11.2µM*	0.7%	-10.1%
Oc1ccc(/C=N/NP(=S)(c2ccccc2)c2ccccc2)c(O)c1O	14.3%	11.1%	-19.4%	11.2µM*	14.1µM*	22.4µM*
COC(=O)C(O)(c1ccc(NC(=S)NC(=O)c2ccc(Cl)cc2Cl)cc1)C(F)(F)F (configuration not stated)	-1.0%	?	1.3%	?	-5.8%	-8.0%
O=C(N/N=C/c1c(O)n(Cc2ccc(F)cc2)c(=O)[nH]c1=O)c1ccccc1O	3.5%	4.6%[10 µM]	?	6.8%	25.1µM*	/
COc1cccc(CCNCc2c(F)cccc2F)c1	13.2%	11.4%[10 µM]	-3.9%	10µM*	?	/
c1ccc2c(c1)c1cc[n+]2CCCCC[n+]2ccc(c3ccccc32)NCCCCCN1	/	/	13.0%	/	/	/
O=C(N/N=C/c1ccccc1OC(=O)N1CCOCC1)c1cccs1	?	-50.8%	-0.4%	8.9%	-9.0%	/
O=C1NC(=S)NC(=O)C1=Cc1cccn1-c1ccc(O)cc1	?	-60.9%	-10.9%	20µM*	-5.1%	/
COc1ccc(-c2nc3ccccc3c(=O)n2-c2cccnc2)cc1	-3.3%	-1.5%	-3.0%	-1.9%	6.4%	-3.5%
C[As+](C)(c1ccc(Br)c([N+](=O)[O-])c1)c1ccc(Br)c([N+](=O)[O-])c1.O=[N+]([O-])O	/	1.1%[10 µM]	/	32.3%[13.5 µM]	/	-2.0%
O=C(NCc1ccccn1)c1ccccc1Cl	-0.1%	-11.3%	-0.7%	?	-0.9%	6.31µM*
OC[P+](CO)(CO)CO	/	-37.6%	-0.3%[21.7 µM]	17.9%	/	-13.9%
NC(=O)c1ccc(C(=O)Nc2ccc([As](=O)(O)O)cc2)cc1	-14.1%[9.22 µM]	-10.9%[10 µM]	-2.9%	9.1%[13.5 µM]	-1.2%	-4.2%
SMILES	HttQ103 aggreg	HTT ATP protect	CBFb RUNX1 block	ALDH1A1 inh	KDM4E inh	HPGD block
CCOc1cc(OP(=S)(OC)OC)nc(CC)n1	/	/	24.2%	/	/	/
CCN1CCN(c2ccc(N)c(C)c2)CC1	-1.0%	-26.3%	17.6%	2.2%	-4.8%	/
CC(=O)NC(Cc1ccc(N(CCCl)CCCl)cc1)C(=O)NC(CC(C)C)C(=O)O (configuration not stated)	5.1%[9.22 µM]	11.5%[10 µM]	0.1%	2.24µM*	-6.4%	/
C[C@H]1C2C=C[C@H]1[C@@H](C(=O)O)[C@@H]2c1c2ccc(=O)c(O)c-2oc2c(O)c(O)ccc12	/	/	/	-4.1%[13.5 µM]	/	3.55µM*
CN(C)CCCc1c[nH]c2ccccc12	/	9.4%[10 µM]	/	2.7%[13.5 µM]	/	-7.5%
CN1CCC[C@@H]1c1cccnc1.O=C(O)c1ccccc1O.O=C([OH2+])c1ccccc1O.O=C([OH2+])c1ccccc1O.O=C([OH2+])c1ccccc1O.[Mn]	/	-9.4%[10 µM]	/	?	/	?
CC(=O)c1cn(Cc2ccccc2C#N)c2ccccc12	10.6%[9.22 µM]	22.9%[10 µM]	6.4%	25.1µM*	-9.9%	/
Clc1ccc(C(c2ccccc2Cl)C(Cl)(Cl)Cl)cc1 (configuration not stated)	/	11.7%	?	22.4µM*	/	-5.5%
Nc1ccc2cc(Br)ccc2c1	-25.0%	-14.6%	4.9%	17.8µM*	?	/
Nc1ccc2c3c(cccc13)CC2	10.4%	-30.4%	?	?	?	?
O=C(O)c1cccc2c1NC(C(=O)O)C1CC(Sc3ccccc3[N+](=O)[O-])C(Cl)C21 (configuration not stated)	1.6%	-6.6%[10 µM]	-4.5%	0.3%	-1.6%	?
O=[N+]([O-])c1ccc2c3c(cccc13)CC2	/	?	2.6%[21.7 µM]	3.16µM*	/	-27.9%
Fc1ccc2c(c1)nnn2C1CCN(Cc2nnnn2C2CCCCC2)CC1	10.8%	-5.0%	23.0%	12.6µM*	?	-11.6%
CCOc1c(Cl)cc(CNCCc2c[nH]c3ccccc23)cc1OC	12.9%[9.22 µM]	-4.1%[10 µM]	-6.8%	3.55µM*	-17.0%	/
COc1ccccc1-n1c(O)c(/C=N/NC(=S)Nc2ccccc2)c(=O)[nH]c1=S	13.0%[9.22 µM]	21.1%[10 µM]	?	/	28.2µM*	/
O=C(N/N=C/c1c(O)n(CCc2ccc(F)cc2)c(=O)[nH]c1=O)c1ccccc1	15.5%[9.22 µM]	21.7%[10 µM]	7.1%	/	20µM*	/
CC(=O)c1ccc(OC(NC(=O)c2ccco2)C(Cl)(Cl)Cl)cc1 (configuration not stated)	0.4%	13.9%	-0.9%	?	4.2%	25.1µM*
CCOC(=O)C(O)(c1ccc(NC(=S)NC(=O)c2ccc(Cl)cc2Cl)c(C)c1)C(F)(F)F (configuration not stated)	-6.3%	14.4%[10 µM]	-4.4%	17.8µM*	-14.4%	-23.1%
